Values without a mark were called inactive. Calls of active or inactive are those of the source. Cut-off read from the data, not from the text of the source, unless noted: active = inhibition above about 44%; inactive = the rest.
Legend:
[1] = biological target: Nuclear receptor coactivator 3 (Homo sapiens) (UniProt Q9Y6Q9); experiment: SRC3 coactivator transcriptional activity inhibitors, confirmation, cell-based, luminescence, quadruplicate (AID 588792;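 active = mean inhibition over 43.08%, the solvent-only control mean plus 3 SD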;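 note: 0% = DMSO treated cells and 100% = gossypol at 36 µM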); details: HEK293 GAL4-SRC3 luciferase reporter, at 3.6 µM, hits give high values
Sequence of Nuclear receptor coactivator 3 (Homo sapiens) (Q9Y6Q9 whole entry, looked up, the tested form may be a part): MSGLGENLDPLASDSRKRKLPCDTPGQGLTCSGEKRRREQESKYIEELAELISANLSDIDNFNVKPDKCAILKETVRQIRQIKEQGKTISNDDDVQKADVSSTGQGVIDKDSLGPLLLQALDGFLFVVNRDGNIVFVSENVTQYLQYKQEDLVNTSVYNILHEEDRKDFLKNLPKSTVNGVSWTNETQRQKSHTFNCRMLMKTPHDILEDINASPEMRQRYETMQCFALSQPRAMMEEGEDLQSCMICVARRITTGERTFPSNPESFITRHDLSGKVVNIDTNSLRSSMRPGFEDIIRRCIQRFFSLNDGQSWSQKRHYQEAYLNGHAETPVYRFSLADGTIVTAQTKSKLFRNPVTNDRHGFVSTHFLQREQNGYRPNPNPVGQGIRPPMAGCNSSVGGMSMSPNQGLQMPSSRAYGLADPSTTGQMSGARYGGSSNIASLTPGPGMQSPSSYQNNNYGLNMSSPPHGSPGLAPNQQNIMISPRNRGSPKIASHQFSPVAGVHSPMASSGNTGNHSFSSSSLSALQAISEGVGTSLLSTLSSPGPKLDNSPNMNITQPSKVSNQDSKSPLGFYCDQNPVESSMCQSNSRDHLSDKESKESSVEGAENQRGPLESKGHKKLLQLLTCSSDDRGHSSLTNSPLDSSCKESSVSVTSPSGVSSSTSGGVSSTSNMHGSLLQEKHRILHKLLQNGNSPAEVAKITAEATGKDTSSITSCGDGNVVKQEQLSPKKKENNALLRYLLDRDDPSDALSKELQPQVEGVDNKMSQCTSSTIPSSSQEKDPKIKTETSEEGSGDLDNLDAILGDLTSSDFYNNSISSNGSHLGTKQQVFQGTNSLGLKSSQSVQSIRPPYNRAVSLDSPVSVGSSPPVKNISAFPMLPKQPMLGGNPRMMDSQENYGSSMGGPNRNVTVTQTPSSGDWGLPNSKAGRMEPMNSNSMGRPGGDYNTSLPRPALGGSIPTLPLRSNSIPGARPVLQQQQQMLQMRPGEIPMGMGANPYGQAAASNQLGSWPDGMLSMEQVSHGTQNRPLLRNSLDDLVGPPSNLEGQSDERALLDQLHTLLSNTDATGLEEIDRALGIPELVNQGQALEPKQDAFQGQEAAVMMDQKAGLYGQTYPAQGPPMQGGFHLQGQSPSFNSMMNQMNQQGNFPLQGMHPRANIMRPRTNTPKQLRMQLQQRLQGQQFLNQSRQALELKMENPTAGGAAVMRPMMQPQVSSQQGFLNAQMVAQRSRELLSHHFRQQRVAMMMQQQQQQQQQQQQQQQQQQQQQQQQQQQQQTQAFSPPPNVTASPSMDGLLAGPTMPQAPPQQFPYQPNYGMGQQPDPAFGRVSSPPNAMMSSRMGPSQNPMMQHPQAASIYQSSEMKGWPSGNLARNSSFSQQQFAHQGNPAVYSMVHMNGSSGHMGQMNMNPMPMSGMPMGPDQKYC

[2] = tested on: transactivating tegument protein VP16 (Human herpesvirus 1), Gal4-VP16 luciferase reporter; experiment: VP16 transactivation inhibitors, counter-screen for SRC3 inhibitor project, cell-based, luminescence, high throughput (AID 588794; in the data active = inhibition above about 30%); details: mammalian cells, VP16-driven luciferase reporter luminescence; at 3.6 µM; hits give high values
[3] = biological target: Nuclear receptor coactivator 1 (Homo sapiens) (UniProt Q15788); experiment: SRC1 coactivator transcriptional activity inhibitors, confirmation, cell-based, luminescence, quadruplicate (AID 588820;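 active = mean inhibition above 46.68%, the untreated control wells mean plus 3 SD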;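 note: 0% = DMSO wells and 100% = gossypol 36 µM treated wells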); details: HEK293 GAL4-SRC1 luciferase reporter, at 3.6 µM, hits give high values
Sequence of Nuclear receptor coactivator 1 (Homo sapiens) (Q15788 whole entry, looked up, the tested form may be a part): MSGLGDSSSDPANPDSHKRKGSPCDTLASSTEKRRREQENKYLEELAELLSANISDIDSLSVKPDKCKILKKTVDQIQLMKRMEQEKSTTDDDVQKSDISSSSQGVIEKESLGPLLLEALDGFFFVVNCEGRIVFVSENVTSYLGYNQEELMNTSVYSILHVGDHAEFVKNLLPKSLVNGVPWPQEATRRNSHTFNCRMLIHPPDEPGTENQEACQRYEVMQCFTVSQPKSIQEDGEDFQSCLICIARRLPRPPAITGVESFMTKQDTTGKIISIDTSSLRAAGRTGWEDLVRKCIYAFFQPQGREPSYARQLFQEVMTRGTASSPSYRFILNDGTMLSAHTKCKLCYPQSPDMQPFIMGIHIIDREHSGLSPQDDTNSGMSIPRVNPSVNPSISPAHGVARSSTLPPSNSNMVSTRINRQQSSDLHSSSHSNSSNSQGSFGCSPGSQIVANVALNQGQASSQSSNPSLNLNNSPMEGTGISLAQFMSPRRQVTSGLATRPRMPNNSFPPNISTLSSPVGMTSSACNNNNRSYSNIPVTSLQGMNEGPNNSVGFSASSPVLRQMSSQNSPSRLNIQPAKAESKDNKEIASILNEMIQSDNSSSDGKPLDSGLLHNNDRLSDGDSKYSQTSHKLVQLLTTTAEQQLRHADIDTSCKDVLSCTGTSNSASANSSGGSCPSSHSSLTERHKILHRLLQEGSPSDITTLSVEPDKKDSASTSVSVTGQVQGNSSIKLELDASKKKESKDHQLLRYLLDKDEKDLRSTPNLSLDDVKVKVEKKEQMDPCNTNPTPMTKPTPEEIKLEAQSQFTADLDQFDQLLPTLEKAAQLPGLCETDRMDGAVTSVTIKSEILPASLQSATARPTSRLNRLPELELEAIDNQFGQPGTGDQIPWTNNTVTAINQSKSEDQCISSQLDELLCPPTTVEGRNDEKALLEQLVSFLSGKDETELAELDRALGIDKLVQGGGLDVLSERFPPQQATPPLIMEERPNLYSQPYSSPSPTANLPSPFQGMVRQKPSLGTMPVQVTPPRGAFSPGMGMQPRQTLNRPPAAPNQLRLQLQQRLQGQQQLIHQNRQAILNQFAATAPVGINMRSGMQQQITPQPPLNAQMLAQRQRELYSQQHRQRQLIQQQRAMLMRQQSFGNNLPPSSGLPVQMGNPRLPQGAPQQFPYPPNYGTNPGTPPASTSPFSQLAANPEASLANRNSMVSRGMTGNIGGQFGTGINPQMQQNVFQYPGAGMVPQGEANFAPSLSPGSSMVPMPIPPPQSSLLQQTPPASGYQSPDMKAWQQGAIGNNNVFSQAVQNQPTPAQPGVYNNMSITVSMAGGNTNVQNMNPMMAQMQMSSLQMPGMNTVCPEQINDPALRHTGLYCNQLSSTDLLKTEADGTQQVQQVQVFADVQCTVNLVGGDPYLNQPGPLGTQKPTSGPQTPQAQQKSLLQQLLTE

[4] = VP16 transactivation inhibitors, counter-screen for SRC1 inhibitor project, cell-based, luminescence, high throughput (AID 588824; in the data active = inhibition above about 25%); details: cell-based VP16 transactivation luciferase luminescence; at 3.6 µM; hits give high values
[5] = StAR promoter reporter inhibitors, counter-screen for LRH-1 inverse agonist project, cell-based, luminescence, high throughput (AID 651611; in the data active = inhibition above about 28%); details: StAR promoter luciferase reporter counterscreen, at 3.6 µM, hits give high values
[6] = biological target: Nuclear receptor subfamily 5 group A member 2 (Homo sapiens) (UniProt O00482); experiment: LRH-1 (NR5A2) inverse agonists, retest, confirmation, cell-based, luminescence (AID 651613; in the data active = inhibition above about 42%;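 note: HEK293T cells co-transfected with LRH-1 and StAR promoter luciferase reporter; 0% = vehicle wells and 100% = parental cells lacking receptor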); details: cell-based LRH-1 luciferase reporter, inverse agonism; at 3.6 µM; hits give high values
Sequence of Nuclear receptor subfamily 5 group A member 2 (Homo sapiens) (O00482 whole entry, looked up): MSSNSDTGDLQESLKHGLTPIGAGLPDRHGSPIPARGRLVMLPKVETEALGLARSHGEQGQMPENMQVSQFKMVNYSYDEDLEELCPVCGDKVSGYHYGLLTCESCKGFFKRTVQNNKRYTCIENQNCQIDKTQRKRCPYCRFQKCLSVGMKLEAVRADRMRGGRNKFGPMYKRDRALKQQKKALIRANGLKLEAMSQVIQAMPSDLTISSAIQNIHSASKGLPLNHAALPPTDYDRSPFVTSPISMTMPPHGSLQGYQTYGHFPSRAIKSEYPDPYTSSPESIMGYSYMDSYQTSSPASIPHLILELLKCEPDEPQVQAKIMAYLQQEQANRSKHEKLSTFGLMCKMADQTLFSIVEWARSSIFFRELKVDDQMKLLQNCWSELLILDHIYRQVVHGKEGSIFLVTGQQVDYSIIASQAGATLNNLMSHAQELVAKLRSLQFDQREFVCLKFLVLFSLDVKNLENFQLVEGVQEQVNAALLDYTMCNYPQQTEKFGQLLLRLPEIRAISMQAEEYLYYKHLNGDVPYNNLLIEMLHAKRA

[7] = biological target: Steroidogenic factor 1 (Homo sapiens) (UniProt Q13285); experiment: SF1 (NR5A1) inverse agonists, counter-screen for LRH-1 inverse agonist project, cell-based, luminescence, high throughput (AID 651614); details: cell-based SF1 luciferase reporter, at 3.6 µM, hits give high values;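 note: cells cotransfected with StAR promoter reporter and SF1 expression vector; 0% = vehicle on cells with receptor and 100% = vehicle on cells lacking receptor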
Sequence of Steroidogenic factor 1 (Homo sapiens) (Q13285 whole entry, looked up, the tested form may be a part): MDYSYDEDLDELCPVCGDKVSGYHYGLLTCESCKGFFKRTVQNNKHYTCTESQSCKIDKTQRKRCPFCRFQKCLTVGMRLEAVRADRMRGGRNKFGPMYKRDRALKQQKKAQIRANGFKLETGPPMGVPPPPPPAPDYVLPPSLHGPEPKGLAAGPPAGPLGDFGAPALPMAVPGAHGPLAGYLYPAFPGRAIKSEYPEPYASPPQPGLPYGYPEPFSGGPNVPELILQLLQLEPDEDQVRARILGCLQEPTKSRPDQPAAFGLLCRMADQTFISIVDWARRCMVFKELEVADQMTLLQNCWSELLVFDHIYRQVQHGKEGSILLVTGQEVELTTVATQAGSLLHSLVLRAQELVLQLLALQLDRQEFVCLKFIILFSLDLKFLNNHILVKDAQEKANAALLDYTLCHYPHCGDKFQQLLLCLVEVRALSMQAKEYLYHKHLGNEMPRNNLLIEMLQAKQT

[8] = VP16 transactivation reporter inhibitors, counter-screen for LRH-1 inverse agonist project, cell-based, luminescence, high throughput (AID 651615; in the data active = inhibition above about 33%); details: Gal4-VP16 luciferase reporter cells, at 3.6 µM, hits give high values

| Structure (SMILES) | inhibition [1] | inhibition [2] | inhibition [3] | inhibition [4] | inhibition [5] | inhibition [6] | inhibition [7] | inhibition [8] |
| --- | --- | --- | --- | --- | --- | --- | --- | --- |
| c1ccc(-c2nnc(-c3ccccn3)nc2NC2CCCCC2)cc1 | 70.2% (active) | 14.8% | 49.1% (active) | 18.8% | 82.6% (active) | 88.9% (active) | 74.7% (active) | 45.4% (active) |
| CC(=O)Nc1ccc(SCC(=O)c2cc(C)n(Cc3cccs3)c2C)cc1 | 52.1% (active) | 40.1% (active) | -1.59% | 5.47% | -55.3% | -90.8% | -25.9% | -31.9% |
| C=C1C(=O)C23C(O)C1CCC2C12CCCC(C)(COC(C)=O)C1C(O)C3(O)OC2 (stereo not drawn) | 66.6% (active) | 58.3% (active) | 20.7% | 57.9% (active) | 71.9% (active) | 63.7% (active) | 74.4% (active) | 82.5% (active) |
| CC#CC[N+](C)(C)CCCCCCCCCCCC | 32.2% | 39.2% (active) | 22.1% | 32.1% (active) | 33% (active) | 65.2% (active) | 65.9% (active) | 63.5% (active) |
| NS(=O)(=O)c1ccc(NC(=O)/C=C/c2ccc3c(c2)OCO3)cc1 | 10.8% | 53.6% (active) | 17.1% | 52% (active) | 47% (active) | 61.7% (active) | 62.2% (active) | 66.2% (active) |
| CCCC(=O)NC(c1ccc(Cl)cc1)c1ccc2cccnc2c1O (stereo not drawn) | 31% | 28% | 15.5% | 40.2% (active) | 71.8% (active) | 83.3% (active) | 74.9% (active) | 74.8% (active) |
| Cn1c(=O)c2cc(NC(=O)CCc3ccc(O)cc3)ccc2n1Cc1cccc(C(F)(F)F)c1 | 34.4% | 64.2% (active) | 38.7% | 66% (active) | 63.3% (active) | 80% (active) | 80.1% (active) | 76.9% (active) |
| CCCCC(=O)NC(c1ccccc1)c1ccc2cccnc2c1O (stereo not drawn) | 53.3% (active) | 36.9% (active) | 27.8% | 29.2% (active) | 60.3% (active) | 69.5% (active) | 63.6% (active) | 73% (active) |
| CC(C)=CC(O)C/C(C)=C/COc1ccc2ccc(=O)oc2c1 (stereo not drawn) | 17.4% | 38.5% (active) | 0.43% | 40.6% (active) | -4.64% | 31.5% | 29.2% | -10.8% |
| CCN1CCN(/C=N/c2nc3c(s2)CCCC3)CC1 | 19.2% | -9.09% | -62.9% | -59.3% | -69.4% | -91.2% | -86.7% | -69.9% |
| O=C(Nc1nc(-c2ccccc2)cs1)c1ccccc1NS(=O)(=O)c1ccc(F)cc1 | 40.7% | 65.5% (active) | 45% | 60.5% (active) | 66.6% (active) | 101% (active) | 87.5% (active) | 79.3% (active) |
| CN(C)c1ccc(/C=C/c2ccc3ccccc3n2)cc1 | 33.3% | 29% | 0.35% | 14.3% | 55.6% (active) | 59.3% (active) | 72.4% (active) | 29.4% |
| CC(C)(C)c1ccc(/C=N/Nc2ccc(C(=O)O)cc2)cc1 | 28.4% | 32.6% (active) | 13.3% | 13.9% | -5.93% | -189% | -79.9% | -20.1% |
| CC1(C)CC(N2CCCCC2)=CC(=[N+]2CCCCC2)C1 | 21.5% | 44.1% (active) | 14.8% | 39.7% (active) | 30.1% (active) | 80% (active) | 69.1% (active) | 67.3% (active) |
| CCN(CC)c1ccc(/C=C/c2cccc[n+]2C)c(OC)c1 | 48.1% (active) | 75% (active) | 52.2% (active) | 77.1% (active) | 73.3% (active) | 106% (active) | 91.8% (active) | 85.7% (active) |
| Nc1cc2c3c(cccc3c1)C(=O)N(CCN1CCCC1)C2=O | 16.8% | 40.7% (active) | 38.9% | 46.9% (active) | 60.5% (active) | 66.6% (active) | 61.6% (active) | 69.9% (active) |
